# Laboratory results taken from PubChem BioAssay (NCATS).
# Calls of active or inactive are those of the source. No rule for the calls is given here.
# System: HIV-1 nucleocapsid protein NCp7 (binding to TG oligonucleotide)
# Assay: HIV Nucleocapsid (AID 346);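 also: potency is for inhibitors that block NC binding and lower polarization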
# Conditions: HIV-1 NC / fluorescein-TGTGTGTG probe, fluorescence polarization
# Protocol: NCGC Assay Overview: HIV-1 nucleocapsid protein (HIV-1 NC) is a small (6.5 kDa) basic zinc-finger protein which participates in packaging of viral genomic RNA. The spacing and metal-chelating residues (3 Cys, 1 His) of the Cys-X2-Cys-X4-His-X4-Cys Zn fingers are conserved among all known retroviruses (J. Med. Chem. 1998, 41, 1371-1381). HIV-1 NC was assayed for its binding to the consensus sequence single-stranded 5'-TGTGTGTG. […] High salt was included to increase the stringency of binding and inhibitor screen. Reducing agents and zinc were present to stabilize the nucleocapsid zinc-finger protein.
# NCGC Assay Protocol Summary: Buffer. Hepes pH 7.5, 250mM NaCl, 1uM ZnCl2. 0.004% polyethylene glycol 20000. TCEP (100 uM) and 2-Mercaptoethanol (5 mM), added fresh the day of the experiment. Reagents/Controls. 10 nM TG4xF only in columns 3 and 4 as negative control. 10 nM TG4xF/100 nM HIV-1 NC in columns 1, 2, 5-48. Titration of control compound NSC-13778 (from 20 mM, then 1:2) pin-transferred to column 2. Assay Steps. Two uL of reagents were dispensed to 1536-well Kalypsys black plates. The plates were centrifuged for 1 min at 1000 rpm. Compounds and controls (20 nL) were transferred via Kalypsys PinTool. The plates were incubated for 1 hr at room temperature, and then read on ViewLux (Perkin-Elmer). High-throughput CCD imager using fluorescein polarization filter set and 45 seconds exposure time.
# Potency is read from the fitted curve at half-maximal effect.
row,SMILES,Potency
1,Cc1cnc(CNc2ncncc2-c2ccc(C(=O)N(C)C)cc2)cn1,> 20 µM (inactive)
2,COc1ncc2nc(-c3ccccc3)c(=O)n(CCc3ccccc3)c2n1,> 20 µM (inactive)
3,c1cncc(CNc2ccnc(-c3cccnc3)n2)c1,> 20 µM (inactive)
4,COc1ccc(-c2nc3cnc(N4CCOCC4)nc3n(-c3ccccc3)c2=O)cc1,> 20 µM (inactive)
5,COc1ccc(-c2nc3cnc(N4CCOCC4)nc3n(C3CC3)c2=O)cc1,> 20 µM (inactive)
6,Cn1cc(-c2nc3cnc(Oc4cccc(Cl)c4)nc3n(C3CC3)c2=O)c2ccccc21,> 20 µM (inactive)
7,CN(C)C(=O)c1ccc(-c2nc(-n3ccnc3)c3ccccc3n2)cc1,> 20 µM (inactive)
8,N#Cc1ccc(CN2CCCC3(CCN(C(=O)c4cc(C(F)(F)F)cc(C(F)(F)F)c4)CC3)C2)cc1,> 20 µM (inactive)
9,Cc1cccc(CNc2cc(-c3ccoc3)ncn2)c1,> 20 µM (inactive)
10,Cc1ccccc1-c1cncnc1N1CCN(C)CC1,> 20 µM (inactive)
11,COc1cccc(Nc2ncc3ncc(=O)n(Cc4ccc(F)cc4)c3n2)c1,> 20 µM (inactive)
12,CCNc1ncc2nc(CCc3ccccc3)c(=O)n(-c3ccc(OC)cc3)c2n1,> 20 µM (inactive)
13,CS(=O)(=O)Nc1cccc(-c2nc(-n3ccnc3)c3ccccc3n2)c1,> 20 µM (inactive)
14,O=S(=O)(c1ccccc1)N1CCC[C@@]2(CCN(c3ncccn3)C2)C1,> 20 µM (inactive)
15,CN1CCN(c2ncc3nc(-c4ccc(F)cc4)c(=O)n(C4CC4)c3n2)CC1,> 20 µM (inactive)
16,CN(C)c1ncc2nc(-c3cc(F)cc(F)c3)c(=O)n(C)c2n1,> 20 µM (inactive)
17,O=C(c1cccc(F)c1)N1CCC[C@@]2(CCN(c3ccncc3)C2)C1,> 20 µM (inactive)
18,O=c1c(-c2cc(F)cc(F)c2)nc2cnc(Oc3ccccc3)nc2n1C[C@H]1CCCO1,> 20 µM (inactive)
19,CS(=O)(=O)N1CCC2(CC1)CN(C(=O)Nc1cccc(C#N)c1)C2,> 20 µM (inactive)
20,Cc1cccc(CNc2ncncc2-c2cccc(C#N)c2)c1,> 20 µM (inactive)

row,SMILES,Potency
1,COc1cccc(Cn2c(=O)cnc3cnc(N4CCOCC4)nc32)c1,> 20 µM (inactive)
2,COc1ncc2nc(C)c(=O)n(CCc3ccccc3)c2n1,> 20 µM (inactive)
3,O=C(c1cccc(F)c1)N1CCC2(CCCN(Cc3ccccc3)C2)CC1,> 20 µM (inactive)
4,O=C(c1ccco1)N1CCC2(CC1)CN(c1cccc(-c3ccccc3)c1)C2,> 20 µM (inactive)
5,COc1ccc(C(=O)N2CCC[C@@]3(CCN(c4ccccn4)C3)C2)cc1,> 20 µM (inactive)
6,O=C(c1cc(C(F)(F)F)cc(C(F)(F)F)c1)N1CCC2(CC1)CCN(c1ccccc1)CC2,> 20 µM (inactive)
7,N#Cc1cccc(-c2ccc3ncnc(NCc4cccnc4)c3c2)c1,> 20 µM (inactive)
8,CN1CCN(c2ncc3nc(-c4ccccc4)c(=O)n(C)c3n2)CC1,> 20 µM (inactive)
9,COc1ccc(-n2c(=O)c(C)nc3cnc(N4CCNCC4)nc32)cc1,> 20 µM (inactive)
10,O=C(Oc1ccccc1)N1CCC[C@@]2(CCN(c3ccccc3)C2)C1,> 20 µM (inactive)
11,O=c1c(-c2ccccc2)nc2cncnc2n1Cc1ccccc1,> 20 µM (inactive)
12,CN(C)c1ncc2nc(CCc3ccccc3)c(=O)n(-c3ccccc3)c2n1,> 20 µM (inactive)
13,O=C(c1csnn1)N1CCC[C@@]2(CCN(Cc3ccccc3)C2)C1,> 20 µM (inactive)
14,COc1ccc(Oc2ncc3nc(C)c(=O)n(Cc4ccc(F)cc4)c3n2)cc1,> 20 µM (inactive)
15,Cn1cc(-c2nc3cncnc3n(Cc3ccc(F)cc3)c2=O)c2ccccc21,> 20 µM (inactive)
16,CN(Cc1ccco1)c1ncnc2ccc(-c3cccc(C#N)c3)cc12,> 20 µM (inactive)
17,O=c1cnc2cncnc2n1Cc1ccc(F)cc1,> 20 µM (inactive)
18,COC(=O)N1CCC2(CCCN(C(c3ccccc3)c3ccccc3)C2)CC1,> 20 µM (inactive)
19,c1ccc(CNc2ncnc3ccc(-c4cccnc4)cc23)cc1,> 20 µM (inactive)
20,O=C(c1ccco1)N1CCC2(CC1)CCN(c1ncccn1)CC2,> 20 µM (inactive)
